Counter-ions that a name gives are not always drawn. Unmarked numbers belong to inactive results.
Each compound was assayed on NCI-H1688 (assay: inhibition of cell viability relative to untreated control (fraction); higher = stronger growth inhibition, active = 0.5 or more). Conditions: 30 µM; 24 h.
Method: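 Natural product library (TargetMol, 640 compounds) screened on NCI-H1688 SCLC cells at 30 µM for 24 h; viability by CCK-8 absorbance at 450 nm, normalised to untreated control and expressed as inhibition rate (fraction). Compounds with >50% reduction in viability were selected as hits.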

Row | SMILES | inhibition of cell viability
1 | C[C@]12CC[C@H](O)CC1=CC[C@@H]1[C@@H]2CC[C@]2(C)C(=O)CC[C@@H]12 [Dehydroepiandrosterone] | 0.0365
2 | O=c1ccc2cc(O[C@@H]3O[C@H](CO)[C@@H](O)[C@H](O)[C@H]3O)c(O)cc2o1 [Esculin] | -0.139
3 | COC(=O)C1=CCCN(C)C1 [Arecoline HBr] | 0.105
4 | NCCc1c[nH]c2ccccc12 [Tryptamine] | -0.188
5 | CN1[C@H]2C[C@H](OC(=O)[C@H](CO)c3ccccc3)C[C@@H]1[C@@H](O)C2 [Anisodamine] | 0.2
6 | C[C@@H]1[C@H](O)[C@@H](C)/C=C/C=C/CC/C=C/C=C/C=C/C=C/[C@H](O[C@H]2O[C@@H](C)[C@H](O)[C@@H](N)[C@H]2O)C[C@@H]2O[C@](O)(C[C@@H](O)[C@H](O)CC[C@@H](O)C[C@@H](O)C[C@@H](O)CC(=O)O[C@H]1C)C[C@H](O)[C@H]2C(=O)O [Nystatin (Fungicidin)] | 0.267
7 | CC(C)=CCC[C@](C)(O)[C@H]1CC[C@]2(C)[C@@H]1[C@H](O)C[C@@H]1[C@@]3(C)CC[C@H](O[C@@H]4O[C@H](CO)[C@@H](O)[C@H](O)[C@H]4O)C(C)(C)[C@@H]3CC[C@]12C [Ginsenoside Rh2] | 0.269
8 | NCC(O)c1ccc(O)cc1 (stereo not given) [Octopamine hydrochloride] | -0.206
9 | CN(C)CCc1ccc(O)cc1 [Hordenine] | 0.0129
10 | CN1[C@@H]2CC[C@H]1C[C@@H](OC(=O)[C@H](CO)c1ccccc1)C2 [L-Hyoscyamine] | 0.305
11 | CNC(=O)Oc1ccc2c(c1)[C@]1(C)CCN(C)[C@@H]1N2C [Physostigmine Salicylate] | 0.126
12 | C[C@@H]1CC[C@H]2[C@@H](C)C(=O)O[C@@H]3O[C@@]4(C)CC[C@@H]1[C@]32OO4 [Artemisinin] | 0.118
13 | CC(=O)[C@]1(O)CC[C@@]2(O)[C@]1(C)[C@H](OC(=O)/C=C(\C)C(C)C)C[C@@H]1[C@@]3(C)CC[C@H](O)CC3=CC[C@]12O [Caudatin] | 0.161
14 | CC(C)[C@]12O[C@H]1[C@@H]1O[C@]13[C@]1(O[C@H]1C[C@H]1C4=C(CC[C@@]13C)C(=O)OC4)[C@@H]2O [Triptolide (PG490)] | 0.948 (active)
15 | O=c1ccc2ccc3occc3c2o1 [Isopsoralen] | -0.0131
16 | COC1=C[C@@H]2[C@@H]3Cc4ccc(OC)c(O)c4[C@]2(CCN3C)CC1=O [Sinomenine] | -0.13
17 | O=C(O)CC[N+](=O)[O-] [Bovinocidin] | -0.0746
18 | CC(=O)O[C@H]1CC[C@H]2[C@@H]3CCC4=CC(=O)CCC4=C3C=C[C@]12C [Trenbolone acetate] | -0.43
19 | COc1ccc2c(c1)[nH]c1c(C)nccc12 [Harmine hydrochloride] | 0.813 (active)
20 | N#CCCN [3-Aminopropionitrile fumarate] | -0.137

Row | SMILES | inhibition of cell viability
21 | O=C1C[C@@H]2OCC=C3CN4CC[C@]56c7ccccc7N1[C@H]5[C@H]2[C@H]3C[C@H]46 [Strychnine] | -0.0859
22 | C1=C2CCCN[C@H]2[C@@H]2C[C@H]1[C@H]1CCCCN1C2 [Aloperine] | 0.311
23 | CC[C@@]1([C@@H]2O[C@@H]([C@H]3O[C@@](O)(CO)[C@H](C)C[C@@H]3C)C[C@@H]2C)CC[C@H]([C@]2(C)CC[C@]3(C[C@H](O)[C@@H](C)[C@@H]([C@@H](C)[C@@H](OC)[C@H](C)C(=O)O)O3)O2)O1 [Monensin sodium salt] | 0.761 (active)
24 | C[C@@H]1O[C@@H](O[C@H]2C[C@@H](O)[C@]3(CO)[C@H]4[C@H](O)C[C@]5(C)[C@@H](C6=CC(=O)OC6)CC[C@]5(O)[C@@H]4CC[C@]3(O)C2)[C@H](O)[C@H](O)[C@H]1O [Ouabain octahydrate] | 0.99 (active)
25 | C[C@@H]1CC[C@@]2(OC1)O[C@H]1C[C@H]3[C@@H]4CC=C5C[C@@H](O[C@@H]6O[C@H](CO)[C@@H](O[C@@H]7O[C@@H](C)[C@H](O)[C@@H](O)[C@H]7O)[C@H](O)[C@H]6O[C@@H]6O[C@@H](C)[C@H](O)[C@@H](O)[C@H]6O)CC[C@]5(C)[C@H]4CC[C@]3(C)[C@H]1[C@@H]2C [Dioscin] | 0.976 (active)
26 | CC(=O)O[C@H]1[C@H]2[C@@H](OC(=O)Cc3ccccc3)[C@@H](C)C[C@]2(OC(C)=O)C(=O)/C(C)=C/[C@@H]2[C@H](CC[C@@]13CO3)C2(C)C [Euphorbiasteroid] | 0.499
27 | CC(=O)O[C@H]1C(=O)[C@@]2(C)[C@H]([C@H](OC(=O)c3ccccc3)[C@]3(O)C[C@H](O)C(C)=C1C3(C)C)[C@]1(OC(C)=O)CO[C@@H]1C[C@@H]2O [Baccatin III] | 0.535 (active)
28 | C[C@@]12C(=O)OC(=O)[C@]1(C)[C@H]1CC[C@@H]2O1 [Cantharidin] | 0.983 (active)
29 | CN1CCc2cc3c(cc2C1O)OCO3 (stereo not given) [Hydrastinine hydrochloride] | 0.248
30 | CN1[C@@H]2C[C@@H](OC(=O)[C@H](CO)c3ccccc3)C[C@H]1[C@@H]1O[C@@H]12 [Scopolamine HBr] | -0.0423
31 | CC1=C2C(=O)[C@H]3[C@@H](CC=C4C[C@@H](O)CC[C@@]43C)[C@@H]2CC[C@]12O[C@@H]1C[C@H](C)CN[C@H]1[C@H]2C [Jervine] | 0.601 (active)
32 | CC(C)(C)[C@]1(O)CC2OC(=O)CC23C(=O)OC2OC(=O)[C@H](O)C231 (stereo not given in full) [Bilobalide] | 0.155
33 | C#C[C@]1(O)CC[C@H]2[C@@H]3CCC4=CC(=O)CC[C@]4(C)[C@H]3CC[C@@]21C [Ethisterone] | 0.178
34 | NCCc1ccccc1 [Phenethylamine] | -0.183
35 | CC1=C2C[C@H]3[C@@H](CC=C4C[C@@H](O)CC[C@@]43C)[C@@H]2CC[C@]12O[C@@H]1C[C@H](C)CN[C@H]1[C@H]2C [Cyclopamine] | 0.162
36 | CCC(=O)O[C@H]1CC[C@H]2[C@@H]3CCC4=CC(=O)CC[C@]4(C)[C@H]3CC[C@]12C [Testosterone propionate] | -0.173
37 | COc1ccc2c(c1O)-c1c(OC)c(OC)cc3c1[C@H](C2)N(C)CC3 [S-Isocorydine(+)] | 0.0897
38 | O=C1C=CC[C@@H]2[C@H]3CCC[N+]4([O-])CCC[C@@H](CN12)[C@@H]34 (stereo not given in full) [Oxysophocarpine] | -0.0366
39 | CCN1C[C@]2(OC(=O)c3ccccc3NC(C)=O)CC[C@H](OC)[C@@]34[C@@H]2C[C@@H]([C@@H]13)[C@@]1(O)C[C@H](OC)[C@H]2C[C@@H]4[C@]1(O)[C@H]2OC [Lappaconitine] | -0.0777
40 | CC(C)=CCOc1c2occc2cc2ccc(=O)oc12 [Imperatorin] | 0.0251
